Compound activity: PubChem, The Scripps Research Institute Molecular Screening Center
This is a sample that favours compounds with a hit; in the whole collection about 3.5% have one here.
FBW7 act = human FBW7 E3 ligase activation, primary screen; AlphaScreen FBW7–phospho-cyclin E peptide binding, activator screen; normalized activity (activation), % at 26.1 µM; actives 0.13% (n = 650,000); in the data active = normalized activity above about 1.9%;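 also: purified mutant Fbw7 with reduced substrate affinity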
Target sequence (Q969H0 whole entry, looked up): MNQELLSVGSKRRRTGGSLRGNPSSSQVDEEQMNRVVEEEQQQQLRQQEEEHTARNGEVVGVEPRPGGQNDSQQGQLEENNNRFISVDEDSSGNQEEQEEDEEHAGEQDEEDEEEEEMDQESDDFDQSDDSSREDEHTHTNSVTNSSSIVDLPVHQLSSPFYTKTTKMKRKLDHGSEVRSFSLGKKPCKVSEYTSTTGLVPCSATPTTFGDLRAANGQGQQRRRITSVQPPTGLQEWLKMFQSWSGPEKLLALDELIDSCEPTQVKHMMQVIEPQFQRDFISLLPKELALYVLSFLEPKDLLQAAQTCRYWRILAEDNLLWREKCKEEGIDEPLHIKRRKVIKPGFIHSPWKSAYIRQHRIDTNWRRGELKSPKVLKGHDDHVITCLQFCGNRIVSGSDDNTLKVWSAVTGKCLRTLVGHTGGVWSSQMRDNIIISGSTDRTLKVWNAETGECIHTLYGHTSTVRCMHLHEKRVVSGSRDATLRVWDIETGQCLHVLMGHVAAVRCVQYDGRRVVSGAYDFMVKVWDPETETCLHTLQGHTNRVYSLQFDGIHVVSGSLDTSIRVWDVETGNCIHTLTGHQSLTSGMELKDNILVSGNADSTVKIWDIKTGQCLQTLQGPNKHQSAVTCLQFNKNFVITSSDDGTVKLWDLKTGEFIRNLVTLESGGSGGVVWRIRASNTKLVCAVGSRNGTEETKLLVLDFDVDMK
TEAD-YAP inh = TEAD-YAP interaction inhibition; HEK-TIYL cells, TEAD-Gal4/YAP UAS-luciferase luminescence; inhibition, % at 9.12 µM; actives 1.4% (n = 640,000); in the data active = inhibition above about 32%;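 also: 0% = median of test compound wells and 100% = reference inhibitor wells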
GPR151 activ = human GPR151 activation; Q8TDV0; PathHunter beta-arrestin GPR151 cells, luminescence; activation, % at 11.2 µM; actives 1% (n = 650,000); AID 1508602; in the data active = activation above about 4.9%;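 also: 0% = median of compound wells and 100% = cells with positive control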
MITF primary = inhibitors of human MITF; O75030; AlphaScreen MITF homodimerization, bead proximity signal; inhibition, % at 2.6 µM; actives 0.91% (n = 650,000); AID 1259374; in the data active = inhibition above about 50%;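 also: 0% = vehicle wells with protein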
GPR151 conf act = human GPR151 activation, confirmation screen; shares compounds with GPR151 activ; GPR151 PathHunter beta-arrestin cells, luminescence, 90 min; % of EA-reagent control over plate median; activation, % at 11.2 µM; 6,700 tested, under 10 active; AID 1508609;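 active = mean percent activation across replicates above the confirmation screen cutoff of 4.91%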
GPR119 ag = counter-screen for GPR151 activators: effect on human GPR119; activation, % at 11.2 µM; GPR119 PathHunter beta-arrestin cells, luminescence, 90 min; 0 = compound-well median, 100 = enzyme-acceptor control; shares compounds with GPR151 activ; actives 0.3% (n = 6,700); AID 1508611;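 active = mean percent activation in the counterscreen above 29.09%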;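 also: counterscreen on off-target GPR119 to flag nonselective hits from the GPR151 activator screen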
An asterisk follows results filed as active; . = no result given.

SMILES	FBW7 act	TEAD-YAP inh	GPR151 activ	MITF primary	GPR151 conf act	GPR119 ag
COC(=O)c1c(N)sc(C)c1-c1cccc(Cl)c1	0.2	1.2	6.0*	-4.6	0.9	17.6
O=C1NC(N2CCOCC2)=N/C1=C/c1ccc2c(c1)OCO2	0.0	-15.4	9.4*	4.8	0.2	5.8
CN1CCN(c2ccnc3c(-c4ccccc4Oc4ccccc4)cnn23)CC1	0.3	-3.3	0.3	-8.9	.	.
CCOC(=O)c1sc(NC(=O)CSc2nnc(CNC(=O)c3ccco3)n2-c2ccccc2OC)c(C(=O)OCC)c1C	-0.1	5.3	8.7*	-2.0	-0.8	-13.4
O=C(CO)N/N=C\c1c(F)cccc1Cl	0.2	30.9	-0.2	12.7	.	.
CSc1ccc(CNc2ncc(-c3ccccc3)n2C)cc1	-0.1	-2.9	7.7*	26.4	-0.7	-4.1
O=C(/C=C\N1CCCCC1)c1ccc(Cl)cc1	0.1	-12.5	6.1*	15.2	-1.8	-25.7
CSc1ccc(CNc2ncc(-c3cccc([N+](=O)[O-])c3)n2C)cc1	0.3	-1.9	0.5	49.7	.	.
CC1CCc2c(sc3ncn(C4CCNCC4)c(=O)c23)C1 (centres undefined)	0.0	-4.4	-0.3	12.1	.	.
CCCOc1ccc2oc(=O)c3c(c2c1)CCCN3C(=O)CN1CCN(C)CC1	0.1	15.8	3.3	2.0	.	.
COc1ccc(C=O)cc1CSc1ccccn1	0.0	12.2	5.3*	8.8	-0.6	-5.6
CCOC(=O)C1=C(C)OC(N)=C(C#N)C1c1ccc(F)c(Br)c1 (centres undefined)	0.8	3.0	9.6*	27.1	0.1	8.6
CCN(CC)S(=O)(=O)c1ccc2c(c1)c(=O)c(C(=O)N(C)CCC#N)cn2C	0.0	-18.1	6.1*	6.8	0.3	-2.9
N#Cc1ccc(Cl)cc1NC(=O)COC(=O)C1CCN(c2nc3ccccc3o2)CC1	0.2	12.1	1.8	-9.2	.	.
CCCCc1ccc(NS(=O)(=O)c2ccc(OCC(=O)OC)cc2)cc1	0.2	-8.0	5.2*	-8.9	0.3	2.9
COc1cccn2c(C(=O)Nc3ccc(Cl)cc3)c(C(F)(F)F)nc12	-0.2	0.0	14.2*	10.5	0.5	8.2
COc1ccc(-c2csc(NC(=O)c3ccccc3SC)n2)cc1C	-0.1	-10.8	-0.7	7.4	.	.
CC(=O)c1cccc(NC(=O)NC2CC3CCC(C2)N3Cc2cccs2)c1 (centres undefined)	-0.1	-10.1	1.6	-16.2	.	.
O=C(CSc1nc2ccc(NC(=O)CSc3nc4ccc([N+](=O)[O-])cc4s3)cc2s1)Nc1ccccc1	-0.1	-5.3	-1.7	5.9	.	.
CC1CCN(S(=O)(=O)c2ccc(NC(=O)CSc3nc4ccccc4o3)cc2)CC1	0.1	10.5	16.0*	4.2	2.2	26.5
COc1cc(/C=C2/C(=O)NC(=O)N(c3ccc(Cl)cc3)C2=O)cc([N+](=O)[O-])c1O	-0.2	-1.9	-0.8	1.8	.	.
CCc1ccc(-n2c(SCc3cc(=O)n4c(C)cccc4n3)nc3[nH]ncc3c2=O)cc1	0.0	-6.7	5.8*	0.7	0.6	10.9
CCc1ccccc1N(C)C(=O)c1cc2cc(OC)ccc2oc1=O	0.0	-18.7	5.9*	12.4	0.4	0.8
Cc1ccccc1CSc1nn2c(=O)c(C)nnc2s1	-0.9	1.2	6.8*	-6.3	1.0	14.2
CN1C(=O)c2ccccc2C(C(=O)NCc2cccs2)C1c1cn(C)c2ccccc12 (centres undefined)	0.1	1.5	0.7	1.4	.	.
SMILES	FBW7 act	TEAD-YAP inh	GPR151 activ	MITF primary	GPR151 conf act	GPR119 ag
COc1cc(OC)cc(C(=O)Nc2nnc(SCC(N)=O)s2)c1	-0.1	2.6	-1.1	-5.5	.	.
CCOc1cc(CN2CCN(Cc3ccccc3OC)CC2)ccc1OC	0.0	3.3	2.5	28.8	.	.
COC(=O)c1c(C)oc2ccc(OCC(=O)OC(C)C)cc12	0.3	-6.0	-0.8	-11.9	.	.
Cc1ccc(SC2CC(=O)N(c3ccccc3)C2=O)cc1 (centres undefined)	-0.1	0.6	5.0*	4.9	-0.9	-12.3
CC(=O)Nc1ccnn1C1CCN(Cc2cccc(Oc3ccccc3)c2)CC1	-0.1	-5.4	0.3	-17.4	.	.
CC(C)COC(=O)Nc1nccs1	0.0	-34.8	-1.2	8.8	.	.
Cc1ccccc1-n1c(SCC(N)=O)nc2ccccc2c1=O	-0.2	-2.7	5.2*	-8.7	-0.9	-2.6
NC(=O)c1cc2ccccc2cc1Nc1ccnc(Nc2ccc(N3CCOCC3)cc2)c1	-0.2	83.5*	6.5*	34.2	-0.1	0.5
CCOc1ncccc1C(=O)NC1(C)CCS(=O)(=O)C1 (centres undefined)	0.0	-1.2	6.2*	-13.0	-1.3	-5.0
Cc1nc2ccc(N/C=C3\C(=O)C(C)(C)Oc4ccc5ccc(=O)oc5c43)cc2s1	-0.1	-9.8	5.8*	1.5	0.8	5.0
CCCCNC(=O)C1Cc2ccccc2CN1S(=O)(=O)c1cccs1 (centres undefined)	0.2	10.7	5.7*	-0.8	0.2	-5.3
CC(C)CCn1c(N2CCCCCC2)nc2c1c(=O)[nH]c(=O)n2C	1.2	-19.7	-2.0	28.6	.	.
CC(C)c1ccc(CN(C(=O)c2cc3ccccc3oc2=O)C2CCS(=O)(=O)C2)cc1 (centres undefined)	0.2	-12.9	5.6*	4.4	0.4	4.2
Cc1ccc(-n2c(C)cc(C=C3C(=O)NC(=O)NC3=O)c2C)cc1	0.0	8.4	8.6*	7.9	-0.4	-4.8
COc1cccc(CCNC(=O)c2cc(COc3ccc4ncccc4c3)on2)c1	-0.1	31.9	5.9*	-5.2	-1.2	-16.9
Cc1nc2c3ccccc3nc(SCC(=O)Nc3ccc(Br)cc3)n2n1	-0.1	4.0	-0.5	5.2	.	.
Clc1ccc2nc(CSc3nncn3-c3ccccc3)cn2c1	-0.1	0.7	5.1*	1.3	0.1	5.9
O=C(CC(=O)c1ccccc1O)c1ccc(Br)cc1	0.0	-30.2	5.4*	-8.6	-0.8	-8.3
NC(=O)c1cc([N+](=O)[O-])ccc1N1CCOCC1	0.3	-2.6	0.1	-2.0	.	.
O=C(NCc1cccc(Cl)c1)c1nc2c(nnn2Cc2ccccc2)c(=O)[nH]1	0.0	-5.6	2.1	-0.4	.	.
COc1cccc(C(=O)N2CCN(S(=O)(=O)c3ccc(Cl)cc3)CC2)c1OC	0.0	-7.6	-0.8	0.8	.	.
COc1ccc(OC)c(CN2CCN(C(=O)c3cc(OC)c(OC)c(OC)c3)CC2)c1	-0.2	16.5	0.5	35.5	.	.
COc1cc2sc(=NC(=O)C3COc4ccccc4O3)n(C)c2cc1OC (centres undefined)	0.1	6.2	6.6*	8.5	-1.2	3.5
CCCCNC(=O)C(CC)Sc1nnc(-c2ccccc2)c(-c2ccccc2)n1 (centres undefined)	-0.1	1.2	5.5*	7.6	0.5	6.2
